Our source for the Potency values is PubChem BioAssay (Tox21).

Assay [1] can be described thus: Nuclear factor erythroid 2-related factor 2/antioxidant responsive element (Nrf2/ARE) small molecule agonists: qHTS cell viability counter screen in human keratinocytes (AID 1919968; active means well fitted curve in the direction sought with a large enough effect in the repeat runs; an effect the other way counts as inactive or inconclusive; further: nearly all actives have a fitted effect of over 55% in size; further: potency means the concentration at half of the fitted maximal effect). Put shortly:
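Cells of the KeratinoSens line were plated at 1,500 per well and left for 5 h before compound transfer from DMSO stocks. After a 23 h incubation (37 C, 5% CO2), CellTiter-Fluor was added. Signal was taken as fluorescence intensity 1 h later.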

The nature of assay [2]: Nuclear factor erythroid 2-related factor 2/antioxidant responsive element (Nrf2/ARE) small molecule agonists: luciferase reporter gene qHTS assay in human keratinocytes (AID 1919969). Further: nearly all actives have a fitted effect of over 35% in size. Further: potency means the concentration at half of the fitted maximal effect. For orientation: A reporter such as luciferase makes a cellular process visible.
Assay [3] concerns the target Gonadotropin-releasing hormone receptor (Homo sapiens) (UniProt P30968). In words: Human gonadotropin-releasing hormone receptor (GnRHR) small molecule agonists, calcium flux assay in GnRHR-HEK293 cells (AID 1920063). Further: nearly all actives have a fitted effect of over 35% in size. Put shortly: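 Compounds dissolved in DMSO are pin-transferred onto dye-loaded GnRHR-HEK293 cells, which were seeded 18 h before at 37 C/5% CO2. Calcium signal is read as fluorescence intensity at 1 s intervals for 3 min.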
(In general: Calcium assays in cells follow changes in intracellular calcium, usually with a dye or a luminescent sensor.)

In assay [4] the target is KiSS-1 receptor (Homo sapiens) (UniProt Q969F8). The assay can be described thus: Human kisspeptin (KISS1R) small molecule agonists, calcium flux assay in KISS1R-HEK293 cells (AID 1920064; active means well fitted curve in the direction sought with a large enough effect in the repeat runs; an effect the other way counts as inactive or inconclusive). Put shortly: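 Cell line: HEK293, stable human KISS1R. Dye loading 1 h at 37 C after 18 h culture. Read: kinetic fluorescence, 480/540 nm, 3 min at 1 s intervals.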
Assay [5] can be described thus: G protein-coupled receptor (GPCR) small molecule agonists, calcium flux assay: HEK293 wild type cell line counter screen (AID 1920065). Put shortly: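 Tox21 10K compounds, 15 concentrations each in triplicate, pin-transferred in DMSO onto dye-loaded cells; kinetic read at 480/540 nm for 3 min, 1 s intervals.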
Assay [6] in a line: p53 small molecule agonists, cell-based qHTS assay with human liver microsomes (AID 1963577). Further: potency means the concentration at half of the fitted maximal effect.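 On activation: p53 response element beta-lactamase reporter cells with liver microsomes plus NADPH.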 Put shortly:
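With metabolic activation: human liver microsomes (0.5 mg/mL final) plus NADPH (0.5 mg/mL final) added alongside compounds to p53RE-bla cells; 16 h 37 C exposure; beta-lactamase read by LiveBLAzer fluorescence.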

The nature of assay [7]: p53 small molecule agonists, cell-based qHTS assay with rat liver microsomes (AID 1963578). Put shortly:
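Metabolic activation by rat liver microsomes and NADPH, each 0.5 mg/mL final, added right after compounds to p53RE-bla reporter cells (4,000/well, plated 5 h earlier). 16 h at 37 C, then LiveBLAzer substrate for 2 h at room temperature in the dark; fluorescence read-out.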
(In general: In qHTS, concentration-response curves come from the screen itself.)

A short description of assay [8]: p53 small molecule agonists, cell-based qHTS assay with rat liver microsomes: qHTS cell viability counter screen (AID 1963580). Further: nearly all actives have a fitted effect of over 45% in size. Put shortly:
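Counter screen for cytotoxicity under metabolic activation: rat liver microsomes and NADPH, 0.5 mg/mL final each, added with compounds to p53RE-bla HCT-116 cells; 16 h at 37 C, then ATP luminescence read.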

A short description of assay [9]: p53 small molecule agonists, cell-based qHTS assay (AID 1963582; active means well fitted activation curve with a large enough effect in the signal ratio in the repeat runs, not every such curve was filed as active; the % refers to the signal ratio). In a few lines:
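16 h compound exposure (37 C) of p53 response element–bla cells, preceded by 5 h recovery at 37 C/5% CO2; read-out via LiveBLAzer B/G FRET substrate, 2 h RT, fluorescence intensity.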

Assay [10] deals with 5-hydroxytryptamine receptor 2A (Homo sapiens) (UniProt P28223). The assay can be described thus: 5-hydroxytryptamine receptor 2A (HTR2A) small molecule antagonists, cell-based qHTS assay (AID 1963586). Further: nearly all actives have a fitted effect of over 45% in size. Further: potency means the concentration at half of the fitted maximal effect. Put shortly: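 CHO cells stably expressing human HTR2A were plated for 18 h at 37 C, then loaded with calcium dye for 1 h. Compounds were preincubated 5 min at room temperature before DOI (4 nM solution) was added. Kinetic fluorescence was read for 3 min.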

For assay [11] the target is unchanged. In words: 5-hydroxytryptamine receptor 2A (HTR2A) small molecule agonists, cell-based qHTS assay (AID 1963587). Further: nearly all actives have a fitted effect of over 30% in size. Put shortly:
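HTR2A-CHO cells, plated 18 h at 37 C/5% CO2, dye-loaded 1 h at 37 C; compounds in DMSO added by pin tool (agonist mode). Intracellular calcium flux read as kinetic fluorescence on FDSS over 2 min at 1 s intervals.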

Assay [12] concerns the target Muscarinic acetylcholine receptor M1 (Homo sapiens) (UniProt P11229). The assay can be described thus: Cholinergic receptor muscarinic 1 (CHRM1) small molecule antagonists, cell-based qHTS assay (AID 1963588). Further: nearly all actives have a fitted effect of over 40% in size. Put shortly:
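Compounds were tested at 15 concentrations in three independent runs. Dye-loaded CHRM1-CHO cells were exposed 5 min at room temperature before stimulation by acetylcholine added at 50nM. Intracellular calcium was read kinetically on FDSS for 3 min.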

Assay [13] shares this target. The assay can be described thus: Cholinergic receptor muscarinic 1 (CHRM1) small molecule agonists, cell-based qHTS assay (AID 1963589). Further: nearly all actives have a fitted effect of over 35% in size. In a few lines:
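Homogeneous fluorescence calcium flux, agonist mode. Human M1-expressing CHO cells; compound dosed at 15 concentrations, three independent runs; signal sampled every 1 sec.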

A short description of assay [14]: cAMP Responsive Elements (CRE) small molecule agonists, cell-based qHTS assay (AID 1963590). In a few lines: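 HEK 293T cells stably bearing CRE-bla were plated at 2,000 cells per well and rested 18 h. Compounds, positive controls or DMSO were added for 3 h at 37 C. LiveBLAzer B/G substrate was then loaded for 2 h at room temperature.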
Assay [15] is described as follows: cAMP Responsive Elements (CRE) small molecule antagonists, cell-based qHTS assay (AID 1963591; active means well fitted inhibition curve with a large enough effect in the signal ratio in the repeat runs, not every such curve was filed as active; the % refers to the signal ratio). In a few lines: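 First, CRE-bla HEK293T cells settled 18 h at 37 C. Next, compound and 0.25 uM final NKH477 were applied for 3 h. Last, LiveBLAzer B/G substrate was loaded for 2 h at room temperature.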
Assay [16] deals with Beta-2 adrenergic receptor (Homo sapiens) (UniProt P07550). In words: Adrenergic beta2 receptor (ADRB2) small molecule antagonists, cell-based qHTS assay (AID 1963592). Further: series mostly up to about 92 µM; nearly all actives have a fitted effect of over 50% in size. In a few lines: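 Assay format: CHO-ADRB2 cells, 18-20hr seeding at 37C/5% CO2, then compound plus 1nM isoproterenol agonist mix for 0.5hr RT. Homogeneous time-resolved fluorescence cAMP detection after 1hr, expressed as 665/615 nm ratio.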

Assay [17] addresses D(2) dopamine receptor (Homo sapiens) (UniProt P14416). In words: Dopamine D2 receptor (DRD2) small molecule agonists, cell-based qHTS assay (AID 1963594). Further: nearly all actives have a fitted effect of over 35% in size. Put shortly: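 HEK293 cells stably expressing DRD2 were cultured 24 h at 37 C, then given Ro20-1724 (0.1 mM final) and compounds for 10 min at room temperature. NKH477 (200nM) was then added for 30 min. cAMP was read by HTRF.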

For assay [18] the target is unchanged. In words: Dopamine D2 receptor (DRD2) small molecule antagonists, cell-based qHTS assay (AID 1963595; active means well fitted inhibition curve with a large enough effect in the signal ratio in the repeat runs, with a control signal flat; the % refers to the signal ratio). In a few lines: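 HEK293 cells stably expressing DRD2 were preincubated with 0.1 mM Ro20-1724, then with compound for 10 min at room temperature. Cells were stimulated with 200 nM NKH477 plus 12 nM quinpirole for 30 min, and cAMP was read by HTRF.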
Assay [19] can be described thus: p53 small molecule agonists, cell-based qHTS assay with human liver microsomes: qHTS cell viability counter screen (AID 1963579). Further: nearly all actives have a fitted effect of over 45% in size. Put shortly:
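Metabolic activation used human liver microsomes and NADPH, both 0.5 mg/mL final, over 16 hours at 37 C on p53RE-bla cells (4,000/well). Cytotoxicity measured by CellTiter-Glo luminescence, 30 min at room temperature.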

Assay [20] is described as follows: p53 small molecule agonists, cell-based qHTS assay: qHTS cell viability counter screen (AID 1963581). Further: nearly all actives have a fitted effect of over 45% in size. Put shortly:
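ATP content measured by luminescence in HCT-116 p53RE-bla cells treated 16 h at 37 C, same wells as the reporter screen.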

Structures are written as SMILES. Values joined by “and” are separate entries in the source; they are usually repeats but may differ in a detail not shown here. Identical values can stand only once. Inconclusive results are not listed. Where a structure was tested more than once in an assay, its records may differ in their call. Active and inactive are the calls of the source. Unless noted, the call rests on the fitted dose curve.

Beta-2 adrenergic receptor (Homo sapiens), sequence (P07550 whole entry, looked up): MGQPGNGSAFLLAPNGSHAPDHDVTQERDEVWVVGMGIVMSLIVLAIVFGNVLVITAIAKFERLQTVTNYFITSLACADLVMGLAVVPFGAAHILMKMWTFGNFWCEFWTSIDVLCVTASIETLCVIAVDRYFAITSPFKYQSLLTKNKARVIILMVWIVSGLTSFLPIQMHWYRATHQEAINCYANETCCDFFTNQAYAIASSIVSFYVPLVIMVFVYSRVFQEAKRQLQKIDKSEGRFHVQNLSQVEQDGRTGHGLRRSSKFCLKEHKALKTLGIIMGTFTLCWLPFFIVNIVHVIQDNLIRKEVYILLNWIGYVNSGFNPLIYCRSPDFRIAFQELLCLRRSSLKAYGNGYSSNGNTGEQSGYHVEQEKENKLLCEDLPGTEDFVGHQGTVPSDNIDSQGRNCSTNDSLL
Gonadotropin-releasing hormone receptor (Homo sapiens), sequence (P30968 whole entry, looked up): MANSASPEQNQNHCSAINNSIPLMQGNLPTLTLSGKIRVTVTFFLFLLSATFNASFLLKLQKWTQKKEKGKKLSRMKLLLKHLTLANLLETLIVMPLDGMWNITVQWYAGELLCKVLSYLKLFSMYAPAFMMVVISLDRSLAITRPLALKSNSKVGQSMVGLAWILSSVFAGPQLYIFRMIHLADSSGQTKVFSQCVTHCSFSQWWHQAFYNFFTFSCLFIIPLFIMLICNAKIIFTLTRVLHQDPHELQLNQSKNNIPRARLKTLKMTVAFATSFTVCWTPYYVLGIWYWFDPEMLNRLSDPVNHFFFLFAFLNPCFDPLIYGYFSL
D(2) dopamine receptor (Homo sapiens), sequence (P14416 whole entry, looked up): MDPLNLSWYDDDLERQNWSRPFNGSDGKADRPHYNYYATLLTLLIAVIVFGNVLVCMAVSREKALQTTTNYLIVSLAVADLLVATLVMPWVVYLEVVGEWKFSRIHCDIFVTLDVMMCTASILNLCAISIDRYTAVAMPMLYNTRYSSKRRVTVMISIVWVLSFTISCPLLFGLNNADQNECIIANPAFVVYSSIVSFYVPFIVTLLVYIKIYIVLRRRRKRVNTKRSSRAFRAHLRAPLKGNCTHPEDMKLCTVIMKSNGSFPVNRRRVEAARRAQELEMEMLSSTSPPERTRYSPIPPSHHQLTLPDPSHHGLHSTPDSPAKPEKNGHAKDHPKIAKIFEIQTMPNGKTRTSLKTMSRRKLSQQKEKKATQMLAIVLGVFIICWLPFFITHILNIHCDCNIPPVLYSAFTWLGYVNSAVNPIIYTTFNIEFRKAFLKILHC
KiSS-1 receptor (Homo sapiens), sequence (Q969F8 whole entry, looked up): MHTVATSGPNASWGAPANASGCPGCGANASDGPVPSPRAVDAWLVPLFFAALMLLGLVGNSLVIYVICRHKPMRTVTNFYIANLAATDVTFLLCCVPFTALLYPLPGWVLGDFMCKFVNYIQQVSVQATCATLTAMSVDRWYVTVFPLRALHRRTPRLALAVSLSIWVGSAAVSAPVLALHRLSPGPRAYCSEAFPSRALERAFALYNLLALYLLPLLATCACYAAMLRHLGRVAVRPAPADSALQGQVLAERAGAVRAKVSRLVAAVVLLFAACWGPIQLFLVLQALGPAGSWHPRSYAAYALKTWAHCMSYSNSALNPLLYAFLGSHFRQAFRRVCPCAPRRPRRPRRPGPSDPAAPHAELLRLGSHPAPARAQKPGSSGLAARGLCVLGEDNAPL
5-hydroxytryptamine receptor 2A (Homo sapiens), sequence (P28223 whole entry, looked up): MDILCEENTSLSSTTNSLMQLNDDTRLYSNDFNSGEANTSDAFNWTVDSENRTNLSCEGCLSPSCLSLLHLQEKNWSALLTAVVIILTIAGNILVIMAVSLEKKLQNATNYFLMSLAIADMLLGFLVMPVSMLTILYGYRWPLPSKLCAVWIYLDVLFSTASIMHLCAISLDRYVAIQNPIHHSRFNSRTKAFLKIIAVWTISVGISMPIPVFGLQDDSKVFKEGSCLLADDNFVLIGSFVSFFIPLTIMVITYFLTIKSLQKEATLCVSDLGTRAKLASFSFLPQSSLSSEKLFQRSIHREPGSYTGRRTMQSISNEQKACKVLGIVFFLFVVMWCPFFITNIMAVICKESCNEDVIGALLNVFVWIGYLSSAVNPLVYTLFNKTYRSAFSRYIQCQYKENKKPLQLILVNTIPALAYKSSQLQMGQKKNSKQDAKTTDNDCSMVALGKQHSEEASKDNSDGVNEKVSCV
Muscarinic acetylcholine receptor M1 (Homo sapiens), sequence (P11229 whole entry, looked up): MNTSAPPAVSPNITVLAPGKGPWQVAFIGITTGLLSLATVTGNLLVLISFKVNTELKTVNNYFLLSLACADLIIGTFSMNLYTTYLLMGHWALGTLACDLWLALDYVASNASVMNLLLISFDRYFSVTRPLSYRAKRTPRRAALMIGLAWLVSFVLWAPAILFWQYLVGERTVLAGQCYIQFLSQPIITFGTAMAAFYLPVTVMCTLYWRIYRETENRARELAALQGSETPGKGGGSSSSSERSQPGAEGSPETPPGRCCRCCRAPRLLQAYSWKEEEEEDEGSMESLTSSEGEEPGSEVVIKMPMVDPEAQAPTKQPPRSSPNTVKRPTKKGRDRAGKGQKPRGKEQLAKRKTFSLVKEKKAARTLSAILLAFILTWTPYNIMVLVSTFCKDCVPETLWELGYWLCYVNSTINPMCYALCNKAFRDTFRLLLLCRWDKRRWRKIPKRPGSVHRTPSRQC

Consider `CN(C)CCO`, for which the Potency entry in assay [1], in assay [3], in [4], in assay [5], in assay [6] and in assay [7] was “inactive” in each case. The Potency entry in [8], in assay [9], in assay [10], in assay [11], in assay [12] and in assay [13] was “inactive” each time. The Potency result in [14], in [15], in assay [16], in assay [17] and in assay [18] was “inactive” each time. Further, in assay [2], the Potency is 69.1 µM (active) and inactive.
As for `Oc1ccc(C(c2ccc(O)cc2)(C(F)(F)F)C(F)(F)F)cc1`, the Potency was 38.4 µM (active) and 54.5 µM (active) in assay [1]; 37.5 µM (active) in assay [10]. The Potency entry in assay [2], in assay [3], in assay [4], in [5], in assay [6] and in [7] was “inactive” each time. For the same compound, the Potency entry in [12], in assay [13], in assay [17] and in assay [18] was “inactive” each time.
`COP(=S)(OC)SCn1nnc2ccccc2c1=O`: the Potency entry in assay [1], in [3], in [4], in assay [5], in assay [19] and in assay [8] was “inactive” throughout. Also, the Potency entry in assay [20], in assay [9], in [10], in assay [11], in assay [12] and in assay [13] was “inactive” in each case. The Potency entry in [14], in assay [15], in assay [16], in assay [17] and in assay [18] was “inactive” each time. The Potency in assay [2] was 53.4 µM (active) and 68.6 µM (active); in assay [6], 12.6 µM (active).
As to `COc1cc(OC)nc(Oc2cccc(Oc3nc(OC)cc(OC)n3)c2C(=O)O)n1`, the Potency entry in [1], in [2], in [3], in [4], in assay [5] and in assay [6] was “inactive” in each case. The Potency result in assay [19], in assay [8], in [20], in assay [9], in assay [10] and in assay [11] was “inactive” in each case. Besides, the Potency entry in assay [12], in assay [13], in assay [14], in assay [15], in assay [16] and in assay [17] was “inactive” each time. In addition, in [18], the Potency entry is “inactive”.
For the compound `Cc1ccccc1N`, the Potency entry in assay [1], in assay [2], in [3], in [4], in assay [5] and in assay [6] was “inactive” each time. Moreover, the Potency result in assay [19], in assay [8], in assay [20], in [9], in assay [10] and in assay [11] was “inactive” throughout. In addition, the Potency result in [12], in assay [13], in assay [14], in [15], in assay [16] and in assay [17] was “inactive” in each case. In addition, in assay [18], the Potency entry was “inactive”.
For the compound `O=C(CCN1CC1)OCC(CO)(COC(=O)CCN1CC1)COC(=O)CCN1CC1`, the Potency result in [1], in [2], in [3], in [4], in assay [5] and in assay [6] was “inactive” each time. The Potency entry in assay [7], in assay [8], in [20], in assay [10], in assay [11] and in assay [12] was “inactive” in each case. In addition, the Potency entry in assay [13], in [14], in [15], in assay [17] and in assay [18] was “inactive” throughout.
For the compound `CCCCSP(=O)(SCCCC)SCCCC`, the Potency entry in assay [1], in [2], in [3], in assay [4], in assay [5] and in [6] was “inactive” throughout. For the same compound, the Potency entry in assay [19], in assay [8], in assay [20], in assay [9], in [10] and in assay [11] was “inactive” throughout. Moreover, the Potency entry in [12], in assay [13], in assay [14], in assay [15], in assay [16] and in assay [17] was “inactive” throughout.
Turning to `Oc1ccccc1Cl`, the Potency entry in [1], in assay [2], in [3], in assay [4], in assay [5] and in assay [6] was “inactive” in each case. The Potency result in [7], in [8], in [20], in [9], in assay [10] and in [11] was “inactive” in each case. The Potency result in assay [12], in assay [13], in assay [14] and in assay [16] was “inactive” in each case.
